PubChem BioAssay (EPA / NIEHS)
Where a structure was tested more than once in an assay, its records may differ in their call. The source made the active and inactive calls. Rule for the calls: active = hit-call score of the fitted dose curve at least 0.9, where 1 is the maximum; inactive = score below 0.9.

Assays:
[1] = ATG_CRE_CIS: Attagene CIS-FACTORIAL HepG2 Assay for human cAMP Responsive Element (CRE) binding protein 3 (AID 2282926); conditions: HepG2 CRE cis-reporter, Attagene multiplexed mRNA; actives raise or lower the signal
In short: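 Endogenous transcription factor activity read via CRE-regulated reporter transcripts in transfected HepG2 cells. After 24 h exposure, RNA was reverse-transcribed, amplified, fluorescently labelled and sized by capillary electrophoresis; gain or loss fitted against DMSO.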

[2] = ATG_CMV_CIS: Attagene CIS-FACTORIAL HepG2 Assay for human CMV (Internal Marker) (AID 2282928); conditions: HepG2 CMV promoter reporter, transcription factor profiling; actives raise or lower the signal;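 note: endpoint acts as a background internal control marker rather than a target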
In short: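 24 h chemical treatment, HepG2 with transient multi-reporter transfection; RNA → oligo(dT) RT → PCR → 6-FAM extension → HpaI digest → CE fluorescence. Bidirectional fit, DMSO negative control.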

[3] = ATG_DR4_LXR_CIS: Attagene CIS-FACTORIAL HepG2 Assay for human Liver X Receptor (LXR), DR4 submotif (AID 2282929); conditions: HepG2 Attagene DR4 cis-reporter, mRNA transcription; actives raise or lower the signal
In short: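 HepG2, transient MRTU transfection, cis-element (DR4) promoter; 24 h compound exposure; total RNA → oligo(dT) RT → PCR → 6-FAM primer extension → HpaI cut → CE. Gain/loss vs DMSO, bidirectional fit.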

[4] = target: Aryl hydrocarbon receptor (Homo sapiens) (UniProt P35869); assay: ATG_Ahr_CIS: Attagene CIS-FACTORIAL HepG2 Assay for human Aryl Hydrocarbon Receptor (Ahr) (AID 2282930); conditions: HepG2 AhR cis-factorial reporter transcription; actives raise or lower the signal
Aryl hydrocarbon receptor (Homo sapiens), sequence (P35869 whole entry, looked up): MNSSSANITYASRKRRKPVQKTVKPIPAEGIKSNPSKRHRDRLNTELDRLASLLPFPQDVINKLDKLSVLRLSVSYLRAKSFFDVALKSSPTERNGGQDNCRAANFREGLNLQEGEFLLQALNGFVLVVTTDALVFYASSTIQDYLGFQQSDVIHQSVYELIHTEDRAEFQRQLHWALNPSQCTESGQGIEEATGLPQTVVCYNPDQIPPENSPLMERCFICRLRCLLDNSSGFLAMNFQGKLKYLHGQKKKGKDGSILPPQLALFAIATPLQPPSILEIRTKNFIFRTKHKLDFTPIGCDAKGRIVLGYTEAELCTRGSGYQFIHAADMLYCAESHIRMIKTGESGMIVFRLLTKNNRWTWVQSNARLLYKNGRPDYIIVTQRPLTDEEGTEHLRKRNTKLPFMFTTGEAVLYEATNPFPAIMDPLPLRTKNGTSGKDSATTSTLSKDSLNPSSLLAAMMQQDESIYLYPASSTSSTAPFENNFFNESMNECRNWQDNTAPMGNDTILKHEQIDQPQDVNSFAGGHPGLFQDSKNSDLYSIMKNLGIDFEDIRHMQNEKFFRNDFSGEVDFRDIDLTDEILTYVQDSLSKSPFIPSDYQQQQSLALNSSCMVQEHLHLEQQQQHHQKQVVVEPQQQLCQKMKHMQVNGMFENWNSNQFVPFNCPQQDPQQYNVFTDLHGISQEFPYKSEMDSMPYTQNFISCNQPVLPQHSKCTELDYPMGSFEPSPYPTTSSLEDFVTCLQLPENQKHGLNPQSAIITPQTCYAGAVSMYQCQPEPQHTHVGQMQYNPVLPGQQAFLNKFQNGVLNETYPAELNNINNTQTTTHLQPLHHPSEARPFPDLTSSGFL
In short: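 HepG2, transient MRTU (cis) transfection, 24 h exposure. RNA → cDNA → PCR → 6-FAM primer extension → HpaI 2 h 37 C → CE. Fit: bidirectional, DMSO baseline.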

[5] = ATG_AP_1_CIS: Attagene CIS-FACTORIAL HepG2 Assay for human Activator Protein 1 (AP-1) (AID 2282931); conditions: HepG2 Attagene cis-factorial AP-1 reporter mRNA; actives raise or lower the signal
In short: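 Transient MRTU transfection of HepG2 → 24 h chemical treatment → RNA isolation, RT-PCR, 6-FAM labelling, HpaI digest → capillary electrophoresis. Fit: bidirectional, DMSO negative control.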

[6] = ATG_AP_2_CIS: Attagene CIS-FACTORIAL HepG2 Assay for human Activator Protein 2 (AP-2) (AID 2282932); conditions: HepG2 AP-2 cis-reporter, Attagene transcription factor profiling; actives raise or lower the signal
In short: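 Endogenous transcription factor activity is reported through transfected multiplex reporter constructs in HepG2, after 24 h of compound exposure. Transcripts were quantified by RT-PCR and capillary electrophoresis of fluorescent fragments. Bidirectional fit against DMSO.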

[7] = ATG_BRE_CIS: Attagene CIS-FACTORIAL HepG2 Assay for human Bone Morphogenetic Protein (BMP) Response Element (BRE) (AID 2282933); conditions: HepG2 BMP response element reporter, Attagene transcription factor profiling; actives raise or lower the signal
In short: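 After a 24 h chemical treatment, transiently transfected HepG2 cells were lysed for RNA; reporter transcripts were quantified by fluorescent RT-PCR and capillary electrophoresis, normalised to DMSO.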

[8] = target: Retinoic acid receptor alpha (Homo sapiens) (UniProt P10276); assay: ATG_DR5_RAR_CIS: Attagene CIS-FACTORIAL HepG2 Assay for human Retinoic Acid Receptor Alpha (RARE), DR5 submotif (AID 2282934); conditions: HepG2 Attagene cis-factorial RARE DR5 reporter, mRNA; actives raise or lower the signal;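 for AC50: reporter responds to endogenous RAR alpha beta and gamma in HepG2 not RARA alone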
Retinoic acid receptor alpha (Homo sapiens), sequence (P10276 whole entry, looked up): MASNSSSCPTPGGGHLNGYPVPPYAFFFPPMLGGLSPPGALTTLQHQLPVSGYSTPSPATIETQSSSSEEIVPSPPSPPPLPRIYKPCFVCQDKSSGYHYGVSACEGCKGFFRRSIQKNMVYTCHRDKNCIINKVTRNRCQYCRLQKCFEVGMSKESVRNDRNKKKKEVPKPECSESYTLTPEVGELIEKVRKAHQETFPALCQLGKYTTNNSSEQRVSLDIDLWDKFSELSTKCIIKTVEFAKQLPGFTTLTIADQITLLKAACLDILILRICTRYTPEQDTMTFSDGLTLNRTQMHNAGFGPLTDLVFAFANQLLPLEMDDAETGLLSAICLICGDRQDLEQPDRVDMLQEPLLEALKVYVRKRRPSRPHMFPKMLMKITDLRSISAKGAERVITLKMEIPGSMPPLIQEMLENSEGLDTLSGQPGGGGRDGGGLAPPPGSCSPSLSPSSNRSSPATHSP
In short: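 HepG2, transient cis-reporter transfection, 24 h exposure. mRNA readout: RT-PCR, FAM label, HpaI cut, capillary electrophoresis. DMSO baseline, gain/loss fitting.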

[9] = target: Transcription factor E2F1 (Homo sapiens) (UniProt Q01094); assay: ATG_E2F_CIS: Attagene CIS-FACTORIAL HepG2 Assay for human E2F Transcription Factor 1 (AID 2282935); conditions: HepG2 Attagene cis-reporter, E2F reporter RNA transcripts; actives raise or lower the signal
Transcription factor E2F1 (Homo sapiens), sequence (Q01094 whole entry, looked up): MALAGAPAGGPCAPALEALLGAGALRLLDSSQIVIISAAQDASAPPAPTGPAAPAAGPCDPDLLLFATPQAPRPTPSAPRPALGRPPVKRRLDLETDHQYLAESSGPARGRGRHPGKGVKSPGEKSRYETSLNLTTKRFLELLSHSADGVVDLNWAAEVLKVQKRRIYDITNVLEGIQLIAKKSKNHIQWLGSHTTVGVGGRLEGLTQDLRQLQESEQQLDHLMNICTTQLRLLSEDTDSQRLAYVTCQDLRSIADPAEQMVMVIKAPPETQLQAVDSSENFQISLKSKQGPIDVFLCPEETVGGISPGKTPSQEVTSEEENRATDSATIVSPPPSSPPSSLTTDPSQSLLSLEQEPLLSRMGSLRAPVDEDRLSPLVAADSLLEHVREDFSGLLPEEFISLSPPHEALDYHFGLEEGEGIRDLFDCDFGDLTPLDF
In short: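 Gain or loss of reporter transcript, fitted against DMSO, reflects E2F1-driven transcription. Transiently transfected HepG2 dosed 24 h before RNA isolation. Quantified by fluorescent RT-PCR products separated by capillary electrophoresis.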

[10] = target: CCAAT/enhancer-binding protein beta (Homo sapiens) (UniProt P17676); assay: ATG_C_EBP_CIS: Attagene CIS-FACTORIAL HepG2 Assay for human CCAAT/Enhancer Binding Protein (C/EBP) beta (AID 2282927); conditions: HepG2 Attagene cis-factorial transcription factor reporter; actives raise or lower the signal
CCAAT/enhancer-binding protein beta (Homo sapiens), sequence (P17676 whole entry, looked up): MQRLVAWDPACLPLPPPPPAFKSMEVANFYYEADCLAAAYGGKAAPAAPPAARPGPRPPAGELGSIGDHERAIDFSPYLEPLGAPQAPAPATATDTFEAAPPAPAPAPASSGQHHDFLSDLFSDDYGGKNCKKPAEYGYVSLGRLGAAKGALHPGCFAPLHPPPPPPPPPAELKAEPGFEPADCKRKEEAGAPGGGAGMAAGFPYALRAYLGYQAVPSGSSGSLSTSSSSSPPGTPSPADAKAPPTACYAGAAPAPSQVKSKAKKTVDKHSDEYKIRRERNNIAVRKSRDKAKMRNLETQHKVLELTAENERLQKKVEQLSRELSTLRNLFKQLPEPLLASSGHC
In short: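 Changes in reporter mRNA, rather than exogenous chimeric receptor activity, reflect native C/EBP signalling in transfected HepG2 cells dosed for 24 h; transcripts are detected by RT-PCR and capillary electrophoresis.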

Measured: AC50

O=C(Oc1ccccc1)c1cccc(C(=O)Oc2ccccc2)c1
not listed: [10]
inactive: all other assays above

COc1ccc(C(=O)Nc2nc3ccccc3c(NCc3ccccc3)c2C#N)cc1
active: [2] 3.82 µM | [4] 0.421 µM
not listed: [8] | [10]
inactive: all other assays above

N[C@@H](Cc1c[nH]c2ccccc12)C(=O)O
active: [4] 24 µM
not listed: [10]
inactive: all other assays above

O=C1NC(=O)C(c2ccccc2)(c2ccccc2)N1
active: [4] 59.3 µM
not listed: [8]
inactive: all other assays above

CCCC(=O)O
active: [1] 0.0135 µM | [2] 44.4 µM
not listed: [10]
inactive: all other assays above

CCc1cc(C2=C(C(=O)O)N(c3ccccc3C(F)(F)F)S(=O)(=O)c3ccccc32)cc2c1OCO2
active: [5] 38.6 µM
not listed: [4] | [8]
inactive: all other assays above

c1ccc2occc2c1
active: [4] 21.7 µM
not listed: [8]
inactive: all other assays above

Cc1ccc(-c2cc(C(F)(F)F)nn2-c2ccc(S(N)(=O)=O)cc2)cc1
active: [3] 14.4 µM
not listed: [10]
inactive: all other assays above

Oc1ccc(O)cc1
active: [5] 48.3 µM | [6] 28.8 µM | [7] 200 µM
not listed: [4]
inactive: all other assays above

S=c1[nH]c2ccccc2s1
active: [2] 100 µM | [5] 19.8 µM | [7] 7.98 µM
not listed: [4]
inactive: all other assays above

COC(=O)CCCC(=O)OC
not listed: [4]
inactive: all other assays above

O=NO
not listed: [10]
inactive: all other assays above

CCCCCCCCCCCCCCCCO
active: [8] 100 µM
not listed: [10]
inactive: all other assays above

CC(N)=O
active: [4] 29 µM
inactive: [1] | [2] | [3] | [4] | [5] | [6] | [7] | [8] | [9]

COc1ccc(OC(F)(F)F)cc1CN[C@H]1CCCN[C@H]1c1ccccc1
not listed: [8]
inactive: all other assays above

Cc1cc(Cc2ccc(N)c(C)c2)ccc1N
not listed: [4]
inactive: all other assays above

NC(=Nc1ccccc1)Nc1ccccc1
active: [3] 61.8 µM | [4] 13.1 µM
not listed: [8] | [10]
inactive: all other assays above

COC(=O)[C@H]1[C@H]2C[C@@H]3c4[nH]c5cc(OC)ccc5c4CCN3C[C@H]2C[C@@H](OC(=O)c2cc(OC)c(OC)c(OC)c2)[C@@H]1OC
active: [1] 21.9 µM | [3] 22.8 µM | [4] 12.5 µM | [5] 25.5 µM
not listed: [8]
inactive: all other assays above

Cc1c(C)c2c(c(C)c1O)CCC(C)(COc1ccc(CC3SC(=O)NC3=O)cc1)O2 (stereo unspecified)
active: [3] 6.81 µM | [5] 9.14 µM
not listed: [8]
inactive: all other assays above

CN(C)CCCN1c2ccccc2Sc2ccc(Cl)cc21
active: [3] 9.33 µM | [5] 18.2 µM
not listed: [8] | [10]
inactive: all other assays above

CC(C)(C)c1ccccc1
not listed: [4] | [10]
inactive: all other assays above

OCC(CO)n1cnc(-c2ccc(F)cc2)c1-c1ccnc(Oc2ccccc2)n1
not listed: [8] | [10]
inactive: all other assays above

Cc1ccc(C(C)(C)C)c(O)c1
active: [1] 147 µM | [2] 100 µM | [3] 167 µM
not listed: [8] | [10]
inactive: all other assays above
